{
  "source": "PubChem BioAssay (EPA / NIEHS)",
  "note": "Calls of active or inactive are those of the source. The calls were made as follows: active = hit-call score of the fitted dose curve at least 0.9, where 1 is the maximum; inactive = score below 0.9.",
  "data": [
    {"read-out": "Pyruvate Dehydrogenase Kinase 4 (PDK4), PDK4 (gene 5166)", "assay": "LTEA_HepaRG_PDK4: Life Technologies and Expression Analysis (LTEA) Assay for Pyruvate Dehydrogenase Kinase 4 (PDK4) using HepaRG (AID 2283525)", "details": "mRNA level, 48 h; actives raise or lower the signal", "protocol": "LTEA_HepaRG is a cell based, multiplexed-readout assay that uses HepaRG, a human liver cell line, with measurements taken at 48 hours after chemical dosing on a 96-well plate.LTEA_HepaRG_PDK4 is one of 102 assay component(s) measured in the LTEA HepaRG cell culture assay. It is a marker of Diseases associated with PDK4 including Platelet Glycoprotein Iv Deficiency and Diabetes Mellitus, Noninsulin-Dependent.Data from the assay component LTEA_HepaRG_PDK4 was analyzed into 1 endpoint. This assay endpoint, LTEA_HepaRG_PDK4, was analyzed with bidirectional fitting relative to DMSO as the negative control and baseline of activity. Using a type of inducible reporter, measures of mRNA induction for gain or loss-of-signal activity can be used to understand regulation of transcription factor activity. To generalize the intended target to other relatable targets, this assay endpoint is annotated to the kinase intended target family, where the subfamily is serine/threonine kinase.\nA total of 1060 chemcials from the ToxCast library were tested in eight-point concentration-response experiments. Cell culture and cytotoxicity assays were conducted at Thermo Fisher Scientific's Custom Services facility (Madison, WI). A single lot of human HepaRG cells (Thermo Fisher Scientific, Frederick, MD) was used for the cell culture experiments. 96-well format collagen type I coated plates of human HepaRG cells were prepared using established methods. Briefly, cryopreserved HepaRG cells were thawed, plated at a density of approximately 100,000 cells/well in HepaRG Thaw, Plate, and General Purpose media (HPRG770, Thermo Fisher Scientific), and incubated for 48 hours. 0.5% DMSO was selected as vehicle control to balance the requisite need of DMSO in HepaRG cultures to maintain differentiation (for example, baseline metabolism, proportions of hepatocytes vs. cholangiocytes), while enabling further hepatic receptor pathway activation (for example, PXR and CAR) in response to chemical exposure. 48 hours after plating, the culture medium was replaced with HepaRG Serum-Free Incudtion Media. Cells were exposed to each test chemical in duplicate and maintained in CO2 incubators for another 48 hours. Chemical plates were thawed to room temperature and 200x concentrations of treatment groups were prepared. 8-point conentration-reponse curves were made with the highest exposure at 100 uM, followed by half-log dilutions, all in 0.5% DMSO. Each test plate contained variouse controls, induction positive controls (1mM phenobarbital), cytotoxicity positive controls ([…] aflatoxin B1), vehicle controls (0.5% DMSO), and total lysis controls (0.5% DMSO). Cell morphology images were taken using an Essen IncuCyte FLR automated microscope, with six 96-well plates imaged in about 24 minutes. Images were captured and exported and JPEG files. Spent culture media was transfered to black-well plates for the LDH assay, and remaining media was sorted at -80 C for later use. Cells were treated with RLT buffer and frozen until shipped for gene expression analysis. Total RNA was isolated from the cell suspension in 75 uL of Buffer RLT (Qiagen, Germantown, MD 20874) by Quintiles/Expression Analysis (Durham, NC) using a custom isolation procedure. Total RNA from each plate well was transferred to a preamplification plate. Fluidigm's 96.96 Dynamic ArrayTM (Fluidigm, Amsterdam, the Netherlands) technology was used for gene expression analyses by quantitative reverse transcription polymerase chain reaction (qRT-PCR, performed by Quintiles/Expression Analysis, Durham, NC)89. Standard TaqManTM Assays (Applied Biosystems/ThermoFisher Scientific, Foster City, CA) were used to assess the expression of 93 genes selected based on their selectivity and sensitivity to important hepatic receptors known to be modulated by environmental chemicals; importance in human hepatocyte functionality; and hepatotoxicity. […]", "values": [
      {"smiles": "Oc1cc(Cl)c(Cl)cc1Cl", "outcome": "inactive"},
      {"smiles": "CN(C)C(=S)S", "outcome": "inactive"},
      {"smiles": "Cc1cc(C)cc(C)c1", "outcome": "inactive"},
      {"smiles": "O=C(O)C1(c2ccc3c(c2)OC[C@H](Cc2ccc(-c4ccccc4)cc2)[C@H]3O)CCCC1", "AC50": "11.4 µM (active)"},
      {"smiles": "CCCCCCCCCCCCc1cccc(S(=O)(=O)O)c1", "outcome": "inactive"},
      {"smiles": "COc1ccccc1N", "outcome": "inactive"},
      {"smiles": "Clc1cccc(Cl)c1Cl", "outcome": "inactive"},
      {"smiles": "O=C(N[C@H]1CN2CCC1CC2)c1ccc2c(c1)OCCO2", "outcome": "inactive"},
      {"smiles": "CC(C)(C)c1ccccc1O", "outcome": "inactive"},
      {"smiles": "CC(C)O.CC(C)O.OCCN(CCO)CCO.OCCN(CCO)CCO.[Ti]", "outcome": "inactive"},
      {"smiles": "N#Cc1cccnc1", "outcome": "inactive"},
      {"smiles": "Clc1cccc(Cl)c1", "outcome": "inactive"},
      {"smiles": "Oc1c(Cl)cc(Cl)cc1Cl", "outcome": "inactive"},
      {"smiles": "OCCN(CCO)CCO", "outcome": "inactive"}
    ]}
  ]
}
